PMC4053984, “DNA binding specificities of the long zinc-finger recombination protein PRDM9”

Biological target: PRDM9Cst (Mus musculus (CAST/EiJ))
Experiment: competition EMSA; competition against biotin-labeled 75-bp Hlx1 B6 oligo; 10 mM Tris pH 7.5, 50 mM KCl, 1 mM DTT, 50 ng/ul poly(dI/dC), 0.05% NP-40, crude E. coli extract 3 ul in 20 ul; 1 h with unlabeled competitor, then 4 h with biotin-labeled 75-bp Hlx1; temperature not stated; high values mean tight binding
Conditions: tags: N-terminal His tag (pBAD/HisB); dsDNA, one strand shown

PRDM9Cst (Mus musculus (CAST/EiJ)), sequence (chain, as listed by the source): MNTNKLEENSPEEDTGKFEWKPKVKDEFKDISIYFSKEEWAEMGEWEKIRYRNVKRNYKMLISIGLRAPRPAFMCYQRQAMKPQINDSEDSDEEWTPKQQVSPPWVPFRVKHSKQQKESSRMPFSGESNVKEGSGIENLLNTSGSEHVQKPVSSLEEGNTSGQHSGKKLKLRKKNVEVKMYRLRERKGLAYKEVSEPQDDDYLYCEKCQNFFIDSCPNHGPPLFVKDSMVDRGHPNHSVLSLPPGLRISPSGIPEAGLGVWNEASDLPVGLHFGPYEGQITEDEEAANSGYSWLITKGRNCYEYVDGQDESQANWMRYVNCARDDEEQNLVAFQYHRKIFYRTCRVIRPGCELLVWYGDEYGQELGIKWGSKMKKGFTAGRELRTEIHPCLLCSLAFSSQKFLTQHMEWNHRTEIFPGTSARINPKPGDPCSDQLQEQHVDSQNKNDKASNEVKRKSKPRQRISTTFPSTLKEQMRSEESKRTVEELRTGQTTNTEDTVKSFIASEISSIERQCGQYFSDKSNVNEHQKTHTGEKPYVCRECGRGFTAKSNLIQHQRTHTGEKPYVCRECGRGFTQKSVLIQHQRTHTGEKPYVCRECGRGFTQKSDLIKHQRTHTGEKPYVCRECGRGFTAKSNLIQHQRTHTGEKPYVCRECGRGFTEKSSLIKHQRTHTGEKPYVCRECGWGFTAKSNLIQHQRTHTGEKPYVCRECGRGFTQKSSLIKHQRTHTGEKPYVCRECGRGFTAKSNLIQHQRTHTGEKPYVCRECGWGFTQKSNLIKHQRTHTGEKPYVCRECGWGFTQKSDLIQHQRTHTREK

Sequence | binding signal
ATAGTGTGCAGACTTGGACCCTGCGCTTTCTTT | -0.4 Bmut (0 = wild type, -1 = scrambled)
ATAGTGTGCAGACTTTGACCCTGCCCTTTCTTT | 0 Bmut (0 = wild type, -1 = scrambled)
ATAGTGTGCAGGCTTGGACCCTGCCCTTTCTTT | -0.1 Bmut (0 = wild type, -1 = scrambled)
ATAGTGTGCAGACTTGGACCCAGCCCTTTCTTT | 0.01 Bmut (0 = wild type, -1 = scrambled)
ATAGTGTGCAGACTTGGACCCTGCACTTTCTTT | -0.1 Bmut (0 = wild type, -1 = scrambled)
ATAGTGTCCAGACTTGGACCCTGCCCTTTCTTT | -0.1 Bmut (0 = wild type, -1 = scrambled)
ATAGTGTGCAGACTTGGACCCGGCCCTTTCTTT | -0.5 Bmut (0 = wild type, -1 = scrambled)
ATAGTGTGCAGACTTGGACCCTGCCCTTTCTTA | 0.13 Bmut (0 = wild type, -1 = scrambled)
ATAGTATGCAGACTTGGACCCTGCCCTTTCTTT | 0 Bmut (0 = wild type, -1 = scrambled)
ATAGTGTGCAGACTTAGACCCTGCCCTTTCTTT | -0.1 Bmut (0 = wild type, -1 = scrambled)
ATAGTGTGCAGACTTGGACACTGCCCTTTCTTT | -0 Bmut (0 = wild type, -1 = scrambled)
ATAGTGTGCAGACTTGGACCCTGCCCTTTCATT | 0.08 Bmut (0 = wild type, -1 = scrambled)
ATAGTGTGCAGACTTGGACCCTGCCCTTTCTGT | 0.09 Bmut (0 = wild type, -1 = scrambled)
ATAGTGTGCAGACTTGGACCCTGCCCTTTCCTT | 0.12 Bmut (0 = wild type, -1 = scrambled)
ATCGTGTGCAGACTTGGACCCTGCCCTTTCTTT | -0.1 Bmut (0 = wild type, -1 = scrambled)
ATAGTGCGCAGACTTGGACCCTGCCCTTTCTTT | -0.2 Bmut (0 = wild type, -1 = scrambled)
ATAGTTTGCAGACTTGGACCCTGCCCTTTCTTT | -0.3 Bmut (0 = wild type, -1 = scrambled)
ATAGTGTGCAGACATGGACCCTGCCCTTTCTTT | -0.7 Bmut (0 = wild type, -1 = scrambled)
ATAGTGTGCAGACTTGGAGCCTGCCCTTTCTTT | -0.5 Bmut (0 = wild type, -1 = scrambled)
ATAGTGTGCAGACTTGGACCATGCCCTTTCTTT | 0.07 Bmut (0 = wild type, -1 = scrambled)
ATAGTGTGCAGACTTGGACCCTGCCCTTTCGTT | 0.12 Bmut (0 = wild type, -1 = scrambled)
ATAGTGTTCAGACTTGGACCCTGCCCTTTCTTT | -0.4 Bmut (0 = wild type, -1 = scrambled)
